Consider 30 compounds from article PMC11995724, “Antibiotic target discovery by integrated phenotypic and activity-based profiling of electrophilic fragments” (Cell chemical biology, 2025).

The structures appear in SMILES notation. Screen size: about 3,200 compounds; about 110 (3.4%) showed an effect of 50% or more. The entries come from a sample that favours strong results as a whole.

The assay concerns T1, V. cholerae SAD30.
T1 construct: SAD30
Set-up: species or system S. aureus MSSA476 (TSB) or V. cholerae SAD30 (LB); 384-well bacterial growth screen at 25 uM, OD600 relative to DMSO control. The following applies: relative growth, OD600, LB; 25 µM; inhibitor.
With `Cc1cc(C(=O)CCl)c(C)n1-c1ccccc1` [10-L20, 2-chloro-1-(2,5-dimethyl-1-phenyl-1H-pyrrol-3-yl)ethan-1-one], the “% of control remaining” value was 100.682%.
The result for `CC(Cl)C(=O)Nc1ccc(Cc2nnc3ncccn23)cc1` (stereo not drawn) [7-O22, 2-chloro-N-[4-({[1,2,4]triazolo[4,3-a]pyrimidin-3-yl}methyl)phenyl]propanamide] reads 91.0623%.
Take `CC1CN(c2ccc(NC(=O)C(C#N)=Cc3ccco3)cc2)CC(C)O1` (stereo not drawn) [9-J09, 2-cyano-N-[4-(2,6-dimethylmorpholin-4-yl)phenyl]-3-(furan-2-yl)prop-2-enamide]: the “% of control remaining” value is reported as 84.3644%.
Next, `C=CC(=O)N1CCCn2cccc2C12CCOCC2` [1-A22, 1-{2',3',4',5'-tetrahydrospiro[oxane-4,1'-pyrrolo[1,2-a][1,4]diazepin]-2'-yl}prop-2-en-1-one]: 107.922%; `CC(Cl)C(=O)N(C)CCn1c(=O)oc2ccccc21` (stereo not drawn) [7-H15, 2-chloro-N-methyl-N-[2-(2-oxo-2,3-dihydro-1,3-benzoxazol-3-yl)ethyl]propanamide]: 82.4715%; `O=C(CCl)N1C[C@@H]2C[C@H]1CN2c1ccccc1` [5-E22, 2-chloro-1-[(1S,4S)-5-phenyl-2,5-diazabicyclo[2.2.1]heptan-2-yl]ethan-1-one]: 106.756%.
The result for `Cc1noc(C)c1CN(C)C(=O)CCl` [5-G06, 2-chloro-N-[(3,5-dimethyl-1,2-oxazol-4-yl)methyl]-N-methylacetamide] reads 92.4661%.
The result for `COc1ccc(C=C(C#N)C(=O)Nc2ccccc2)cc1` [8-A05, 2-cyano-3-(4-methoxyphenyl)-N-phenylprop-2-enamide] reads 91.9782%.
Turning to `O=C1C=CC(=O)N1c1ccc(OC(F)F)cc1` [10-P11, 1-[4-(difluoromethoxy)phenyl]-2,5-dihydro-1H-pyrrole-2,5-dione], the “% of control remaining” value is given as 36.7816%.
Take `COc1ccc(C(=O)C(C)Cl)c(OC)c1` (stereo not drawn) [10-J17, 2-chloro-1-(2,4-dimethoxyphenyl)propan-1-one]: the “% of control remaining” value was determined as 98.0323%.
For `Cc1cc(C(=O)CCl)c(C)n1CC(N)=O` [10-O16, 2-[3-(2-chloroacetyl)-2,5-dimethyl-1H-pyrrol-1-yl]acetamide], the “% of control remaining” value came out at 94.6035%.
The result for `CC(C)C(=O)Nc1ccc(C(=O)CCl)cc1` [10-D04, N-[4-(2-chloroacetyl)phenyl]-2-methylpropanamide] reads 37.405%; that for `O=C(CCl)c1c(-c2ccc(F)cc2)[nH]c2ccccc12` [10-P04, 2-chloro-1-[2-(4-fluorophenyl)-1H-indol-3-yl]ethan-1-one], 95.8504%; that for `C=CC(=O)NCc1ccno1` [1-O07, N-[(1,2-oxazol-5-yl)methyl]prop-2-enamide], 86.846%.
Next, `O=C(CCl)N1CCCCc2ccc([N+](=O)[O-])cc21` [5-I18, 2-chloro-1-(8-nitro-2,3,4,5-tetrahydro-1H-1-benzazepin-1-yl)ethan-1-one]: 94.3154%; `O=C(CCl)Cc1cccc(F)c1F` [10-K17, 1-chloro-3-(2,3-difluorophenyl)propan-2-one]: 0.1559%; `C=CC(=O)NCCn1cc(Cl)c(C(F)(F)F)n1` [2-F03, N-{2-[4-chloro-3-(trifluoromethyl)-1H-pyrazol-1-yl]ethyl}prop-2-enamide]: 108.106%.
The result for `O=C(CCl)Cc1cccc(F)c1` [10-C11, 1-chloro-3-(3-fluorophenyl)propan-2-one] reads 7.637%.
Consider `Cc1ccc(C=C(C#N)C(=O)NCc2ccco2)o1` [8-P19, 2-cyano-N-[(furan-2-yl)methyl]-3-(5-methylfuran-2-yl)prop-2-enamide], for which the “% of control remaining” value was 80.6934%.
Next, `C=CC(=O)N1CCC(n2ncc3ccccc32)CC1` [1-K22, 1-[4-(1H-indazol-1-yl)piperidin-1-yl]prop-2-en-1-one]: 95.6652%.
As for `Cc1ccc2sc(N(Cc3ccccc3)C(=O)CCl)nc2c1C` [4-K06, N-benzyl-2-chloro-N-(4,5-dimethyl-1,3-benzothiazol-2-yl)acetamide], the “% of control remaining” value amounted to 100.927%.
The result for `O=C(CCl)c1ccc2[nH]c(=O)[nH]c2c1` [10-I14, 5-(2-chloroacetyl)-2,3-dihydro-1H-1,3-benzodiazol-2-one] reads 105.513%; that for `NC(=O)c1coc(C(=O)CCl)c1` [10-C05, 5-(2-chloroacetyl)furan-3-carboxamide], 96.1621%.
As for `CN1c2ccccc2C(NC(=O)CCl)CS1(=O)=O` (stereo not drawn) [7-L04, 2-chloro-N-(1-methyl-2,2-dioxo-3,4-dihydro-1H-2lambda6,1-benzothiazin-4-yl)acetamide], the “% of control remaining” value stood at 88.9476%.
The result for `Cc1ccc(SCCNC(=O)CCl)cc1` [4-K21, 2-chloro-N-{2-[(4-methylphenyl)sulfanyl]ethyl}acetamide] reads 111.279%; that for `C=CC(=O)NCC1CNC(=O)c2ccccc21` (stereo not drawn) [2-F17, N-[(1-oxo-1,2,3,4-tetrahydroisoquinolin-4-yl)methyl]prop-2-enamide], 90.0415%.
Next, `CC(Cl)C(=O)c1ccc(NS(C)(=O)=O)cc1` (stereo not drawn) [10-A08, N-[4-(2-chloropropanoyl)phenyl]methanesulfonamide]: 98.4999%; `CC(Cl)C(=O)N1CCN(Cc2cc(=O)n3ccsc3n2)CC1` (stereo not drawn) [6-P17, 7-{[4-(2-chloropropanoyl)piperazin-1-yl]methyl}-5H-[1,3]thiazolo[3,2-a]pyrimidin-5-one]: 97.5258%.
As to `COc1ccc(NC(=O)C(C#N)=Cc2cnc3c(C)cccn23)cc1` [9-L03, 2-cyano-N-(4-methoxyphenyl)-3-{8-methylimidazo[1,2-a]pyridin-3-yl}prop-2-enamide], the “% of control remaining” value stood at 95.7852%.
Next, `O=C(CCl)NCCc1cccc2c1Oc1ccccc1O2` [7-J18, 2-chloro-N-[2-(oxanthren-1-yl)ethyl]acetamide]: 77.317%.
